Experimental findings from PubChem BioAssay are described below.

“And” between values parts separate entries of the source, which are not always exact repeats. Equal values may be shown once. The source made the active and inactive calls.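 The calls were made as follows, unless noted: active = compounds lowering colon cancer cell viability after pretreatment blocking the GSK3B kinase; inactive = the rest.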

Assay [1] is described as follows: Wnt pathway potentiators raising nuclear beta-catenin – imaging, WNT3A-conditioned medium, mouse C2C12, NPC library, primary screen (AID 1117326; in the data active = nuclear beta-catenin stimulation mostly above about 4.2%, no sharp cut-off; inactive = mostly below about 10%). The note with it: stronger effect = higher value.
Assay [2] can be described thus: stimulators of insulin release from INS-1E, primary screen, cell-based, 5 mM glucose, NPC library (AID 1117329;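 active = compound raises insulin release from rat beta cells at 5 mM glucose, no numeric limit stated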). To be noted: rat INS-1E insulin secretion, at 10 µM, stronger effect = higher value.
Assay [3] can be described thus: growth inhibition of GSK3B-pretreated HCT116 cells – cell-based, CellTiter-Glo, 0.2 to 20 µM (AID 1117336). To be noted: HCT116 viability after GSK3B inhibitor, at 20 µM, stronger effect = higher value. On the technique in general: In ATP-based viability assays light output follows the ATP content of the culture.
Assay [4] is described as follows: inhibition of endothelial tube formation, primary screen, imaging, VEGF stimulated, CD31 staining, tube area, NPC library (AID 1117340;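 active = compound that reduces growth-factor-driven endothelial tube area in a mixed cell culture, no cutoff stated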). The note with it: VEGF-stimulated ADSC/ECFC co-culture, at 10 µM, stronger effect = higher value.
Assay [5] can be described thus: GLP1 release stimulators, primary, NCI-H716, NPC library (AID 1117341;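 active = compound raises GLP1 secretion from the human gut endocrine cells, with no numeric limit stated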). The note with it: NCI-H716 cells, at 10 µM, stronger effect = higher value.
Assay [6] in a line: HCT116 colon cancer cell growth inhibition, primary screen, CellTiter-Glo luminescence, NPC library (AID 1117342;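 active = compounds that lower survival of HCT116 colon cancer cells in the luminescence readout, no numeric limit stated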). To be noted: at 20 µM (top of the series).
Assay [7] can be described thus: reduced SW480 viability measured with CellTiter-Glo, NPC library, primary (AID 1117343;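 active = compounds that lower viability of the colon cancer cells in the luminescence readout, with no numeric limit stated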). The note with it: CellTiter-Glo luminescence; at 20 µM (top of the series).
Assay [8] can be described thus: NPC library primary testing for decreased DLD-1 cell viability via CellTiter-Glo (AID 1117346;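 active = compounds that lower survival of DLD-1 colon cancer cells in the luminescence readout, no cutoff given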). To be noted: DLD-1 viability, CellTiter-Glo luminescence; at 20 µM (top of the series).
Assay [9] addresses 6-phosphogluconate dehydrogenase, decarboxylating (Homo sapiens) (UniProt P52209). Briefly: inhibition of human phosphogluconate dehydrogenase – biochemical, recombinant enzyme, NADPH absorbance, primary screen (AID 1159550;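 active = at least 20% inhibition of 6-phosphogluconate dehydrogenase activity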). The note with it: recombinant 6PGD, NADPH absorbance 341 nm; at 10 µM; stronger effect = higher value.
Assay [10] is described as follows: EMT-state selective cytotoxicity in co-culture – imaging, PC-3E GFP, TEM4-18 mCherry, primary screen (AID 1345086;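 active = compounds killing one labelled cell type while sparing the other, by normalised counts and ratio limits, not self-fluorescent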;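 as to all read-outs here: cells exposed to compound for 72 h before imaging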;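 as to red/green cell ratio (normalised): normalised mesenchymal count divided by normalised epithelial count so high means epithelial killing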). The note with it: PC-3E GFP / TEM4-18 mCherry co-culture, imaging cell counts, at 1 µM; for red/green cell ratio (normalised): actives lie on both sides, counts scaled to control wells, 1 = unselective.
A short description of assay [11]: MELAS cybrid and Rieske KO viability enhancers – cell-based, MELAS cybrids, Rieske KO mouse fibroblasts, CellTiter-Glo, primary screen (AID 1508586;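 active = mean z-score across replicates of 1.96 or higher in either the MELAS or the Rieske mutant cell line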;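 also: z relative to plate mean and SD of compound and empty wells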). To be noted: low glucose.
Assay [12] deals with NAD(+) hydrolase SARM1 (Homo sapiens) (UniProt Q6SZW1). Briefly: blocking NAD cleavage by SARM1 SAM-TIR – cell lysate, NAD-Glo luminescence (AID 1508614;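 active = compound whose remaining NAD level is above about 45 nM, limit read from the data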;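 also: higher remaining NAD means stronger inhibition of SARM1 NADase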). To be noted: SAM-TIR HEK293T lysate NADase, at 1 µM, stronger effect = higher value.
Assay [13] addresses Mitogen-activated protein kinase 7 (Homo sapiens) (UniProt Q13164). The experiment in a line: Gal4-ERK5 driven luciferase induction – cell-based, HTS, primary screen (AID 1508626;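 active = luciferase signal above three times the same-plate solvent-only control wells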;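 also: luciferase driven by Gal4-ERK5 fusion binding five Gal4 sites before minimal TATA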). The note with it: HeLa Gal4-ERK5 transactivation, 18 h, at 5 µM, stronger effect = higher value.
Assay [14] can be described thus: modulation of C. elegans fzo-1 (AID 1259413; call rule not given here;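 also: fzo-1 mutant C. elegans worms in liquid wells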). The note with it: C. elegans fzo-1 modulator screen, mean read-out; stronger effect = higher value.
The subject of another assay is F380Y. The experiment in a line: BK channel mutant inhibitors and activators – cell-based, U2OS BacMam, thallium flux, beta subunits, selectivity assay, profiling panel (AID 1259406;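 active = thallium flux through the channel raised or lowered by more than 3 SD from vehicle-only wells, actives on both sides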;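 also: initial slope of Thallos dye fluorescence rise after thallium is added; log ratio against the mean of 0.3% DMSO vehicle wells on the same plate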). To be noted: U2OS BacMam BK variants, at 30 µM.
The next assay deals with F380Y/beta1. The assay is described as above. The note with it: U2OS BacMam BK variants, at 30 µM.
A further assay relates to F380Y/beta2Delta. The assay is described as above. The note with it: U2OS BacMam BK variants, at 30 µM.
In the next assay the test system is F380Y/beta4. Described as above. The note with it: U2OS BacMam BK variants, at 30 µM.
Assay [15] addresses Calcium-activated potassium channel subunit alpha-1 (Homo sapiens) + Leucine-rich repeat-containing protein 26 (Homo sapiens) (UniProt Q12791+Q2I0M4). The assay is described as above. To be noted: U2OS BacMam BK variants, F380Y/Slo1WT/gamma1, at 30 µM.
The mark [16] stands for this setting: measured here: epithelial PC-3E GFP cell survival.
Setting [17] is: measured here: mesenchymal TEM4-18 mCherry cell survival.
Where [18] appears, read: MELAS cybrid survival, CellTiter-Glo 48 h, stronger effect = higher value.
Setting [19] is: Rieske KO mouse fibroblast survival, CellTiter-Glo 72 h.

One may read the inhibition as the percentage by which the read-out fell short of the control.

Sequence of Mitogen-activated protein kinase 7 (Homo sapiens) (Q13164 whole entry, looked up, the tested form may be a part): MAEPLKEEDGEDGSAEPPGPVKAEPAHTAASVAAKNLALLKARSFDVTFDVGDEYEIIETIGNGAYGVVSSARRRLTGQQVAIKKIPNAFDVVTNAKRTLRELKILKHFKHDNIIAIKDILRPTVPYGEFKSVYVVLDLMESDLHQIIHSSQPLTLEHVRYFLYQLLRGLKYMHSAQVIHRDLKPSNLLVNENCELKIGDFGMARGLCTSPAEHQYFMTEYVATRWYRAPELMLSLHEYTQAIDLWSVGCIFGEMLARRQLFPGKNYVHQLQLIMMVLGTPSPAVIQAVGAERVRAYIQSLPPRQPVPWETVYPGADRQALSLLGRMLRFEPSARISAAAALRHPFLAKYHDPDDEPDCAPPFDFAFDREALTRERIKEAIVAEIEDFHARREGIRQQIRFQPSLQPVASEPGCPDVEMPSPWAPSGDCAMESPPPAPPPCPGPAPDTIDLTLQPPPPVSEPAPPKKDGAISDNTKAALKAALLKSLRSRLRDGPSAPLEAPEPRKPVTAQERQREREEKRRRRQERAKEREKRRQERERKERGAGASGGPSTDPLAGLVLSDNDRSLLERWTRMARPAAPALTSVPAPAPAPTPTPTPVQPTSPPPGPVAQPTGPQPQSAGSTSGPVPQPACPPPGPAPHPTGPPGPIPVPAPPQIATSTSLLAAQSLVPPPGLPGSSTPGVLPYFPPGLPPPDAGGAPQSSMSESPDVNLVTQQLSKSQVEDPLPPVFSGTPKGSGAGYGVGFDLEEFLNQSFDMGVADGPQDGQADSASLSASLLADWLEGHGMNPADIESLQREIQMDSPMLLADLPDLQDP
Sequence of 6-phosphogluconate dehydrogenase, decarboxylating (Homo sapiens) (P52209 whole entry, looked up): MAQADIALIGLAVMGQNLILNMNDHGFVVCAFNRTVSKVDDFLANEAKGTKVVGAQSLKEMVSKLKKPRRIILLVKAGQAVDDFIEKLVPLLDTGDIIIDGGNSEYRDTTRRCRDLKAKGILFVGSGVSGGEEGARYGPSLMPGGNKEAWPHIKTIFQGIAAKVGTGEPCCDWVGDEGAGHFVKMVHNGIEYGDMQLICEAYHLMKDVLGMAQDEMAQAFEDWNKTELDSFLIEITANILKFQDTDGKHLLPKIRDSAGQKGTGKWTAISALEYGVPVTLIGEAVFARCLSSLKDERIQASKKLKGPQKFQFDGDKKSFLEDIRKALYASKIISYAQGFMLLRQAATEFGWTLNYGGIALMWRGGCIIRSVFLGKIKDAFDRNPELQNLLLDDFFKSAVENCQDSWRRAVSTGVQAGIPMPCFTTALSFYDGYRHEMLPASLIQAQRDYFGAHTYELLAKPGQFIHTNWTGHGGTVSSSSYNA
Sequence of NAD(+) hydrolase SARM1 (Homo sapiens) (Q6SZW1 whole entry, looked up, the tested form may be a part): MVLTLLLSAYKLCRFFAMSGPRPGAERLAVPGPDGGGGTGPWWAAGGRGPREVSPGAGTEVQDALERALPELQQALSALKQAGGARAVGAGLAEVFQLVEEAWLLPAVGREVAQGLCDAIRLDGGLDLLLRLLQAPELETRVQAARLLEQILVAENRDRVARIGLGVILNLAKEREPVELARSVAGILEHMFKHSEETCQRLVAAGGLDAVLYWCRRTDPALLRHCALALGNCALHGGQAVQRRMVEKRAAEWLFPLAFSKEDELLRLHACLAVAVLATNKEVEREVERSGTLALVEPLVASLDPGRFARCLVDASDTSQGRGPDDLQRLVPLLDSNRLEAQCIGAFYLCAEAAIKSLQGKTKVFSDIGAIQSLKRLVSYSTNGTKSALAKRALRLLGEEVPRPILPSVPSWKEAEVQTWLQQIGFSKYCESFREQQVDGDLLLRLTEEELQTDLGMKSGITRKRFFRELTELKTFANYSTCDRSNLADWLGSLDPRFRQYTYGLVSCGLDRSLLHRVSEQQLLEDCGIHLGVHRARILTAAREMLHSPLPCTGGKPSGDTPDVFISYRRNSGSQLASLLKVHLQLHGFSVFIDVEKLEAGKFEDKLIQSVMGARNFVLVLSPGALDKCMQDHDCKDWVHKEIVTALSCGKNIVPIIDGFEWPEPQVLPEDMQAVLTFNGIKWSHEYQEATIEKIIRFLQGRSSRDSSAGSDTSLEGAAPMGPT
Sequence of Calcium-activated potassium channel subunit alpha-1 (Homo sapiens) + Leucine-rich repeat-containing protein 26 (Homo sapiens) (Q2I0M4 whole entry, looked up, one chain of several): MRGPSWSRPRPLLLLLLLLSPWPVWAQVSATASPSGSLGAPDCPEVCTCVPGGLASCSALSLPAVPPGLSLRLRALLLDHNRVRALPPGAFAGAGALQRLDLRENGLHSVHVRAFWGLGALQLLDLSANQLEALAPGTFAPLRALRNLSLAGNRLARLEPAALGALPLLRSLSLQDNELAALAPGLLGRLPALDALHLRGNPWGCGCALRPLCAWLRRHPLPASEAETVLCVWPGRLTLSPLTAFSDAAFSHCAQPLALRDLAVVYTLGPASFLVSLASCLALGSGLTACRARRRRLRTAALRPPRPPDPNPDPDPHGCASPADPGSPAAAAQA

For the compound `CCN(CC)CCCC(C)Nc1ccnc2cc(Cl)ccc12` (configuration not stated), the nuclear beta-catenin stimulation is 1.4% (inactive) in [1] (at 10 µM) and -0.7% in assay [1] (stimulation, at 2 µM). Further, the insulin secretion stimulation in assay [2] is 11.2% (inactive). Further, the viability decrease in assay [3] is -10.8% (inactive). The tube area decrease in [4] was 23% (inactive). In assay [5], the GLP1 secretion stimulation is 6.3% (inactive). In addition, the inhibition of viability in assay [6] was 19.9% (inactive). For the same compound, the results for the viability decrease (inhibition) in assay [7] and in assay [8] were 31.4% (inactive) and 5.6% (inactive), respectively. Besides, the inhibition in [9] is 7.49% (inactive). The red/green cell ratio (normalised) in assay [10] is 1.21 (inactive). Besides, the figures for the normalised cell number in [10] (setting [16]) and in assay [10] (setting [17]) were 0.99 and 1.2, respectively. Moreover, the z-score in assay [11] (setting [18]) was 0.423 (inactive) and -0.395 (inactive); in assay [11] (setting [19]) it was 0.725 and -1.28. For the same compound, in [12], the remaining NAD was 10 nM (inactive). In addition, the luciferase signal in [13] was 40 AU (inactive).
As for `COc1ccc(CCC(C)=O)cc1`, the nuclear beta-catenin stimulation is 0.1% (inactive) in assay [1] (at 10 µM) and 2.7% in [1] (stimulation, at 2 µM). The insulin secretion stimulation in [2] is 0.3% (inactive). Moreover, in assay [3], the viability decrease is -3.4% (inactive). In [4], the tube area decrease is -21% (inactive). In assay [5], the GLP1 secretion stimulation was -3.2% (inactive). In addition, the inhibition of viability in assay [6] is -0.8% (inactive). For the same compound, the viability decrease (inhibition) is -0.7% (inactive) in assay [7] and -19.4% (inactive) in assay [8].
For the compound `CC1=C(CC(=O)O)c2cc(F)ccc2/C1=C\c1ccc(S(C)=O)cc1` (configuration not stated), the nuclear beta-catenin stimulation is -1.5% (inactive) in assay [1] (at 10 µM) and 0.2% in assay [1] (stimulation, at 2 µM). Moreover, in assay [2], the insulin secretion stimulation was 0.2% (inactive). In assay [3], the viability decrease was -51.5% (inactive). Also, the tube area decrease in assay [4] is 15.7% (inactive). In addition, in [5], the GLP1 secretion stimulation was -1.1% (inactive). The inhibition of viability in assay [6] is -9.1% (inactive). Moreover, the viability decrease (inhibition) in [7] was 15% (inactive); in assay [8], -23.3% (inactive). For the same compound, the inhibition in assay [9] is 2.79% (inactive). In addition, in [14], the mean signal was 230 (inactive). Besides, in [10], the red/green cell ratio (normalised) is 1.2 (inactive). For the same compound, the normalised cell number in [10] (setting [16]) amounted to 0.35; in [10] (setting [17]) it was 0.43. Moreover, the figures for the z-score in assay [11] (setting [18]) and in [11] (setting [19]) were -0.637 (inactive) and 0.215, respectively. Further, the remaining NAD in assay [12] is 10 nM (inactive). Further, the luciferase signal in assay [13] is 56 AU (inactive). In addition, the log fold change Tl+ flux in the assay with F380Y is 0.0356 (inactive); with F380Y/beta1, 0.0787 (inactive); in the assay with F380Y/beta2Delta, 0.0561 (inactive); in the assay on F380Y/beta4, 0.0346 (inactive); in [15] it was 0.0386 (inactive).
Consider `O=C(C1CCCCC1)N1CC(=O)N2CCCc3ccccc3C2C1` (configuration not stated), for which the nuclear beta-catenin stimulation is 1.4% (inactive) in [1] (at 10 µM) and 2.7% in assay [1] (stimulation, at 2 µM). The insulin secretion stimulation in [2] is 0.6% (inactive). The viability decrease in [3] is 6.6% (inactive). Besides, the tube area decrease in [4] is 12.9% (inactive). Moreover, the GLP1 secretion stimulation in [5] is 5.2% (inactive). Besides, in assay [6], the inhibition of viability was -9.2% (inactive). The results for the viability decrease (inhibition) in assay [7] and in [8] were -250% (inactive) and -3.1% (inactive), respectively.
In the case of `Oc1ccccc1-c1nnco1`, the nuclear beta-catenin stimulation in [1] (at 10 µM) was 0.3% (inactive); in assay [1] (stimulation, at 2 µM), -0.2%. For the same compound, the insulin secretion stimulation in [2] is 3.2% (inactive). Also, the viability decrease in assay [3] was -2.4% (inactive). Also, the tube area decrease in [4] was -3.9% (inactive). In assay [5], the GLP1 secretion stimulation is -0.1% (inactive). Further, the inhibition of viability in [6] is 12.2% (inactive). For the same compound, the viability decrease (inhibition) is 22.1% (inactive) in [7] and -0.7% (inactive) in assay [8].
